Data taken from PubChem BioAssay (NCATS).
Results filed as inconclusive are left out. Active and inactive are the calls of the source. Unless noted, the call rests on the fitted dose curve; in most records, active means well fitted curve in the direction sought with a large enough effect; inconclusive means small, poorly fitted or top-dose-only effect, or another doubt; inactive means no such curve, though single readings can be large; an effect the other way counts as inactive or inconclusive.

Legend:
[1] = biological target: Ubiquitin carboxyl-terminal hydrolase 1 (Homo sapiens) (UniProt O94782); assay: Inhibitors of USP1/UAF1: Pilot qHTS (AID 504865); further: nearly all actives have a fitted effect of over 35% in size; further: potency means the concentration at half of the fitted maximal effect
In short: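 Kinetic fluorescence assay: 1nM USP1/UAF1, 15 min compound preincubation, then 150nM Ub-Rho; 480/540 nm.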

[2] = biological target: Luciferin 4-monooxygenase (Photinus pyralis) (UniProt P08659); assay: Biochemical firefly luciferase enzyme assay for NPC (AID 624030); further: nearly all actives have a fitted effect of over 70% in size; further: potency means the concentration at half of the fitted maximal effect
In short: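 Direct inhibition of firefly luciferase enzyme (10 nM final, 50 mM Tris Acetate) assessed by luminescence within 5 minutes. Percent activity scaled between DMSO and PTC124 positive control, with concentration-effect curves classified by fit quality and response.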

[3] = S16 Schwann cell viability assay (CellTiter-Glo assay) (AID 624031);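 further: cellular ATP luminescence as a viability measure; nearly all actives have a fitted effect of over 70% in size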
In short: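 CellTiter-Glo ATP luminescence counter-screen in untransfected S16 rat Schwann cells, 24h compound exposure at 37 degree Celsius after overnight seeding (500-750 cells/well); response scaled between cell-free wells and DMSO (0% activity), curves classed by r2 and magnitude.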

[4] = S16 Schwann cell PMP22 intronic element firefly luciferase assay (AID 624032); further: nearly all actives have a fitted effect of over 30% in size; further: potency means the concentration at half of the fitted maximal effect
In short: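 Luciferase reporter of PMP22 intronic-element expression in stably transfected S16 rat Schwann cells, read by ONE-Glo luminescence after 24 h compound exposure at 37 C. Activity scaled between DMSO (0%) and positive-control PTC124; concentration-effect curves quality-classified.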

[5] = S16 Schwann cell PMP22 intronic element beta-lactamase assay (AID 624044; calls by dose curve; further: nearly all actives have a fitted effect of over 15% in size; further: potency means the concentration at half of the fitted maximal effect); settings: S16 rat Schwann cells, PMP22 element beta-lactamase FRET, 24 h; ratio activity, negative = inhibition: at 38.3 µM (top of the series)
In short: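 Rat S16 Schwann cells with beta-Lac driven by a PMP22 intronic element, compound-treated 24 h at 37 °C. LiveBLAzer FRET B/G read: 460 nm normalized to potassium clavulanate vs DMSO; 535 nm FRET as viability; concentration-effect curves classified.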

[6] = tested on: W2; assay: qHTS profiling for inhibitors of Plasmodium falciparum proliferation (AID 504749); further: nearly all actives have a fitted effect of over 60% in size; further: potency means the concentration at half of the fitted maximal effect; settings: P. falciparum in erythrocytes, SYBR Green DNA, 72 h; series mostly up to 28.7 µM
In short: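 Three-day growth assay of blood-stage parasites in erythrocytes (0.3% parasitemia, 2.5% hematocrit) at 37 C, 5% CO2, quantified by SYBR Green DNA staining after overnight detergent lysis.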

[7] = biological target: Cytochrome P450 3A4 (Homo sapiens) (UniProt P08684); assay: qHTS Assay for Activators of Cytochrome P450 3A4 (AID 885); further: nearly all actives have a fitted effect of over 65% in size
In short: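 Steps: enzyme/substrate mix dispensed; compound added, 10 min RT; NADPH regeneration solution added, 60 min RT; luciferin detection buffer stops reaction; 20 min later luminescence measured.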

[8] = Confirmation and Secondary Assay for Modulators of Hemoglobin Beta Chain Splicing at IVS2 654 locus (AID 910);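 further: HeLa cells stably carrying EGFP split by mutant beta-globin IVS2-654 intron; per-well total GFP intensity by laser scanning cytometry after 2-day treatment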
In short: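 Readout: per-well total peak green fluorescence (488 nm ex, 500–520 nm em) from objects 5–250 µm, reflecting correct splicing of an EGFP-654 reporter. Compounds were applied for 2 days at 37 °C to overnight-plated HeLa EGFP-654 cells; controls were DMSO and 500 nM IVS2-654 PNA.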

[9] = Confirmation and Secondary Assay for Modulators of Hemoglobin Beta Chain Splicing at IVS2 705 locus (AID 930);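 further: HeLa cells stably expressing the EGFP-705 splicing reporter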
In short: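 Restored EGFP fluorescence after 2-day compound exposure reports splicing correction in IVS2-705 EGFP reporter HeLa cells; positive control was 500 nM splice-blocking PNA oligo. Signal measured as well total peak GFP intensity (488 nm excitation).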

[10] = biological target: Mitogen-activated protein kinase 10 (Mus musculus) (UniProt Q61831); assay: JNK3 AlphaScreen Assay (AID 530; active means well fitted curve in either direction with a large enough effect, not every such curve was filed as active;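 further: kinase came from lysate of stimulated human HepG2 cells; signal reports phosphorylation of biotinylated GST-cJun 1-79 at Ser73 with 10 µM ATP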)
In short: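 Room-temperature AlphaScreen kinase assay; pre-activated HepG2 lysate as JNK3 source, biotin-GST-cJun(1-79) substrate, 10 uM ATP, compound 15 min preincubation.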

[11] = biological target: Cytochrome P450 3A4 (Homo sapiens) (UniProt P08684); assay: qHTS Assay for Inhibitors and Substrates of Cytochrome P450 3A4 (AID 884); further: nearly all actives have a fitted effect of over 50% in size
In short: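 20 nM human CYP3A4 with 25 uM Luciferin-PPXE (at KM) in 200 mM KPO4, preincubated 10 min with compound; NADPH regeneration started a 60 min RT reaction. Luciferin detected by luminescence, normalized to 57 uM ketoconazole as full inhibition.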

Measured: Potency

Sequence of Ubiquitin carboxyl-terminal hydrolase 1 (Homo sapiens) (O94782 whole entry, looked up): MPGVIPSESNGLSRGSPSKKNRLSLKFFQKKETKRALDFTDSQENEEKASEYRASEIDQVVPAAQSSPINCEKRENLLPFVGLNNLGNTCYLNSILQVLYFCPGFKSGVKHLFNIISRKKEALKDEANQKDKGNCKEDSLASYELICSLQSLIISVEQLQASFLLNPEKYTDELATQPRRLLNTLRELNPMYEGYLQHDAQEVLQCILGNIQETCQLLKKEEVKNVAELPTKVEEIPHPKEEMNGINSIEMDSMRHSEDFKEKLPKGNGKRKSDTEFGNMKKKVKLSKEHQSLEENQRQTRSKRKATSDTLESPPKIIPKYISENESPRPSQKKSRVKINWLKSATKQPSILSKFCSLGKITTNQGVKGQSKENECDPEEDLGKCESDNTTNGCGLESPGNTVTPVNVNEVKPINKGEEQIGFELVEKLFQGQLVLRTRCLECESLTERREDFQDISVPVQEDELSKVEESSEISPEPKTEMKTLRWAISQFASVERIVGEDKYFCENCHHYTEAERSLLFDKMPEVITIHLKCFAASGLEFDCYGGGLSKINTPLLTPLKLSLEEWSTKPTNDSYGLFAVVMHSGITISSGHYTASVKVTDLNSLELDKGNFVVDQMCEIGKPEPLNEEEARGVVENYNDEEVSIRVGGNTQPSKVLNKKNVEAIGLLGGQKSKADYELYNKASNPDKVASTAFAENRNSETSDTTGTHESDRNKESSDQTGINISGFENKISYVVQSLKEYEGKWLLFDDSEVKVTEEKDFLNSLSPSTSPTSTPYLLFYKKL
Sequence of Luciferin 4-monooxygenase (Photinus pyralis) (P08659 whole entry, looked up): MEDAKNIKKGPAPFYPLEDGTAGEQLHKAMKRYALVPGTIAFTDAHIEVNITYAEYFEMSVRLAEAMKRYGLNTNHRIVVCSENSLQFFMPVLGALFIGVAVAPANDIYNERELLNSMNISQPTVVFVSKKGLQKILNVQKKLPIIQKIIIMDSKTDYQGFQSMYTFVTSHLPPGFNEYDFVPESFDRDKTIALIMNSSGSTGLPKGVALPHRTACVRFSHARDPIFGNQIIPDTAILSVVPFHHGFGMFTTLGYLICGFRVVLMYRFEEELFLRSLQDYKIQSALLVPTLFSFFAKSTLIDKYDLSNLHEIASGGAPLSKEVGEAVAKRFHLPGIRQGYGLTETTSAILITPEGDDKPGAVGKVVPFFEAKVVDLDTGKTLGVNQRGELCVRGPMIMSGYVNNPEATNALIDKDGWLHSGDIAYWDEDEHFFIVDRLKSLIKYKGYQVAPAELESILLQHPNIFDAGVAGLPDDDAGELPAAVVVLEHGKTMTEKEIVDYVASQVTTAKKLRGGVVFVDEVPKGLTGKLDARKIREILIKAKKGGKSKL
Sequence of Cytochrome P450 3A4 (Homo sapiens) (P08684 whole entry, looked up): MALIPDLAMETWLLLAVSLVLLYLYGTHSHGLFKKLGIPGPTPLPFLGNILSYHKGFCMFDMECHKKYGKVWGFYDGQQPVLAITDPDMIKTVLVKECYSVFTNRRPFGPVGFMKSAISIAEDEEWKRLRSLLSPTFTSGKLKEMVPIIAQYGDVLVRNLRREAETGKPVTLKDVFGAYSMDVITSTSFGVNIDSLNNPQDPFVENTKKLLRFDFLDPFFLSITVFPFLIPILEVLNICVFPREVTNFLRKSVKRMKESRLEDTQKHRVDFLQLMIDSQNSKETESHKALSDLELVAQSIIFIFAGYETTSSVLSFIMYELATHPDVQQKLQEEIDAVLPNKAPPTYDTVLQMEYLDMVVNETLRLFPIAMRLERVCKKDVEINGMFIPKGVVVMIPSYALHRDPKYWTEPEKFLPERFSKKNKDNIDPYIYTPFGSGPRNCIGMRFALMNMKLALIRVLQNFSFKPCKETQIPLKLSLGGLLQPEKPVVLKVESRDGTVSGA

CCCC(=O)Nc1c(I)cc(I)c(C[C@H](CC)C(=O)O)c1I
inactive: [1] | [2] | [3] | [4] | [5]

Cc1cc2nc3c(=O)[nH]c(=O)nc-3n(CC(O)C(O)C(O)COP(=O)(O)O)c2cc1C (configuration not stated)
inactive: [2] | [3]
active: [1] 31.6 µM

O=C(O)Cc1sc(-c2ccc(Cl)cc2)nc1-c1ccccc1
active: [2] 25.6 µM
inactive: [1] | [3] | [4] | [5] | [6]

CC1(C(=O)O)CCC2(C)CCC3(C)C(=CC(=O)C4C5(C)CCC(O)C(C)(C)C5CCC43C)C2C1 (configuration not stated)
inactive: [2] | [3] | [4] | [6]

C[C@@H](O)[C@@H]1C(=O)N2C(C(=O)O)=C([C@H]3CCCO3)S[C@H]12
inactive: [1] | [4] | [6]

CC(CN1CC(=O)NC(=O)C1)N1CC(=O)NC(=O)C1 (configuration not stated)
inactive: [1] | [2] | [3] | [5] | [6]
active: [4] 18.1 µM

CO/N=C(/C(=O)N[C@@H]1C(=O)N2C(C(=O)O)=C(CSc3nnnn3C)CS[C@H]12)c1csc(N)n1
inactive: [1] | [2] | [4] | [6]

CC(=O)C1(O)Cc2c(O)c3c(c(O)c2C(OC2CC(N)C(O)C(C)O2)C1)C(=O)c1c(O)cccc1C3=O (configuration not stated)
active: [1] 22.4 µM | [5] 0.0999 µM | [6] 4.26 µM

NCCCCC(N)C(=O)O (configuration not stated)
inactive: [1] | [3] | [4] | [5] | [6]

C[C@@H]1CCN(C(=O)[C@H](CCCNC(=N)N)NS(=O)(=O)c2cccc3c2NC[C@H](C)C3)[C@@H](C(=O)O)C1
inactive: [1] | [2] | [3] | [4] | [5]

Nc1nc(/C(=C/CC(=O)O)C(=O)NC2C(=O)N3C(C(=O)O)=CCSC23)cs1 (configuration not stated)
not listed: [1] | [10] | [11]
inactive: all other assays above

C=C[C@@]1(C)C[C@H](OC(=O)CSC(C)(C)CNC(=O)[C@@H](N)C(C)C)[C@@]2(C)C(C)CC[C@@]3(CCC(=O)[C@@H]32)[C@H](C)[C@H]1O (some centres not stated)
inactive: [1] | [2] | [5]
active: [4] 0.361 µM | [6] 0.269 µM

CC(=O)N1CC(O)CC1C(=O)O (configuration not stated)
inactive: [1] | [2] | [3] | [4] | [6]

COc1ccc2cc1Oc1cc3c(cc1OC)CC[N+](C)(C)C3Cc1ccc(cc1)Oc1c(OC)c(OC)cc3c1C(C2)[N+](C)(C)CC3 (configuration not stated)
inactive: [1] | [2] | [4] | [5]

O=C(O)c1ccc(N[C@@H]2OC[C@@H](O)[C@@H](O)[C@@H]2O)cc1
inactive: [1] | [2] | [3] | [4] | [6]

CO/N=C(/C(=O)N[C@@H]1C(=O)N2C(C(=O)O)=C(CSc3cnns3)CS[C@H]12)c1csc(N)n1
inactive: [2] | [4] | [6]

Nc1ncn(C2C[C@H](O)[C@@H](CO)O2)c(=O)n1 (some centres not stated)
inactive: [1] | [2] | [6]

C=C1NC(=O)c2cc(CN(C)c3ccc(C(=O)N[C@@H](CCC(=O)O)C(=O)O)s3)ccc2N1
active: [4] 0.0057 µM | [5] 0.0079 µM | [6] 13.5 µM
inactive: [2] | [3]

CC1(C)O[C@@H]2C[C@H]3[C@@H]4CCC5=CC(=O)C=C[C@]5(C)[C@H]4C(O)C[C@]3(C)[C@]2(C(=O)CO)O1 (some centres not stated)
inactive: [1] | [2] | [3] | [4] | [5]

Clc1ccc(CS[C@@H](Cn2ccnc2)c2ccc(Cl)cc2Cl)cc1
inactive: [10] | [2] | [3] | [4]
active: [6] 1.02 µM

Cn1cc(C(=O)[C@@H]2CCc3[nH]cnc3C2)c2ccccc21
inactive: [1] | [2] | [4] | [5] | [6]

COc1ccc(C(=O)/C(Br)=C/C(=O)O)cc1
inactive: [1] | [2] | [5]
active: [4] 14.4 µM

CC1=C(c2ccc(NN=C(C#N)C#N)cc2)NNC(=O)C1
inactive: [4] | [5] | [6]
active: [2] 14.4 µM

C[C@H](CN1c2ccccc2Sc2cccnc21)N(C)C
active: [6] 1.69 µM
inactive: [2] | [4]

CCCSS/C(CCO)=C(/C)N(C=O)Cc1cnc(C)nc1N
active: [4] 10.2 µM
inactive: [1] | [6]

C[N+]12CCCC[C@@H]1CCC(=C(c1cccs1)c1cccs1)C2 (some centres not stated)
active: [6] 13.5 µM

C[C@@H]1CC2C3CCC4=CC(=O)C=C[C@]4(C)[C@@]3(F)[C@@H](O)C[C@]2(C)[C@@]1(O)C(=O)COC(=O)c1cccc(S(=O)(=O)O)c1 (some centres not stated)
inactive: [1] | [2] | [3] | [4] | [6]

Cc1c(C)c2c(c(C)c1O)CCC(C)(CCCC(C)CCCC(C)CCCC(C)C)O2 (configuration not stated)
not listed: [1] | [3] | [7] | [10]
inactive: all other assays above

CNC1CCc2cc(OC)c(OC)c(OC)c2-c2ccc(OC)c(=O)cc21 (configuration not stated)
inactive: [1] | [3]
active: [5] 0.178 µM

C[C@]12C=CC(=O)N[C@@H]1CC[C@@H]1C2CC[C@]2(C)C(C(=O)Nc3cc(C(F)(F)F)ccc3C(F)(F)F)CC[C@@H]12 (some centres not stated)
active: [6] 1.51 µM
inactive: [2] | [5]

C#C[C@@]1(O)CC[C@@H]2[C@H]3CCC4=C/C(=N\O)CC[C@H]4[C@@H]3CC[C@]21CC
inactive: [2] | [5]
